Results on 20 compounds are retold here after PubChem BioAssay AID694 (Emory University Molecular Libraries Screening Center, 2007).

This assay concerns the target Estrogen receptor (Homo sapiens) (UniProt P03372). The assay can be described thus: blockers of coactivator recruitment to ERα – biochemical, LOPAC library, TR-FRET, primary screen (AID 694).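 Further: receptor was agonist-bound with estradiol present during the assay.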 Particulars: TR-FRET ERalpha-coactivator peptide binding, stronger effect = higher value. A general note: TR-FRET usually uses a lanthanide donor and a delayed reading to cut background.

Structures are written as SMILES. In all, about 1,300 compounds went through this assay and about 25 (2%) were called active. How the calls were made is not given here. The full list was thinned out, with actives kept by preference.

Sequence of Estrogen receptor (Homo sapiens) (P03372 whole entry, looked up): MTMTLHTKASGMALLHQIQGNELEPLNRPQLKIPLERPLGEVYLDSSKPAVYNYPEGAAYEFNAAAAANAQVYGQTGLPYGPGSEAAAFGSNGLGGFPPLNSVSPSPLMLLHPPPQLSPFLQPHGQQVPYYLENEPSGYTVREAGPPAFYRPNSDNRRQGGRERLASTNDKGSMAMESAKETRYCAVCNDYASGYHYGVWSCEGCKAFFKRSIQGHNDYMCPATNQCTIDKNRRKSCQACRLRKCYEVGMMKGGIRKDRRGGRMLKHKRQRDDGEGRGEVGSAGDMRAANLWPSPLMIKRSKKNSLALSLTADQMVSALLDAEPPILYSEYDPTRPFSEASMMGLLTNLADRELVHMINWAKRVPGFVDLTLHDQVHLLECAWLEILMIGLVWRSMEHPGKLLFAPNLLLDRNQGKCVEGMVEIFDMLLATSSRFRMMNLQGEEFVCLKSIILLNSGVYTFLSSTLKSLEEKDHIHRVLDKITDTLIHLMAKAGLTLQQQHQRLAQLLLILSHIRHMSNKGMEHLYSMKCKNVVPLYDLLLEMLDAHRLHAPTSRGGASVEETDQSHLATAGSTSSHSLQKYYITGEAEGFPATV

In general, inhibition refers to the change of the read-out against control, counted positive when it falls. On to `C[C@@H]1O[C@H](C[N+](C)(C)C)CS1`, for which the inhibition was -6.11% (inactive) (at 45 µM) and 5.81% (inhibition, at 15 µM).
For `NC(Cc1cc(O)c(O)cc1O)C(=O)O` (stereo not given), the inhibition reads like this: (at 45 µM) 100% [fluorescence artefact?] (active); (inhibition, at 15 µM) 100%.
The corresponding values for `COC(=O)c1cc2c(cn1)[nH]c1ccccc12` are -2.45% (inactive) and 2.65%.
The corresponding values for `CCCN(CCC)[C@@H]1CCc2ccc(O)cc2C1` are -8.07% (inactive) and 3.7%.
Taken in the same sequence, the figures for `CCCN(CCC)CCc1ccc(O)c(O)c1` were -9.9% (inactive) and 5.4%.
Regarding `O=C(O)[C@@H]1CCN1`, the inhibition is, setting by setting: (at 45 µM) -15.6% (inactive); (inhibition, at 15 µM) -3.72%.
The corresponding values for `N[C@@H](Cn1cc(I)c(=O)[nH]c1=O)C(=O)O` are 0.52% (inactive) and 3.65%.
Taken in the same sequence, the figures for `C=CCN1CCC2(C)c3cc(O)ccc3CC1C2C` (stereo not given) were -11.9% (inactive) and -3.04%.
As for `CN1C[C@@H](CS(=O)(=O)N(C)C)C[C@@H]2c3cccc4c3c(cn4C)C[C@H]21`, the inhibition by setting is: (at 45 µM) -2.14% (inactive); (inhibition, at 15 µM) -2.21%.
For `Clc1ccc(C(c2ccc(Cl)cc2)n2cc[n+](CC(OCc3ccc(Cl)cc3Cl)c3ccc(Cl)cc3Cl)c2)cc1` (stereo not given), the inhibition reads like this: (at 45 µM) 59.5% [fluorescence artefact?] (active); (inhibition, at 15 µM) 52.6%.
The corresponding values for `CN(N=O)c1ccc(O)c(O)c1` are 99.9% [fluorescence artefact?] (active) and 100%.
Taken in the same sequence, the figures for `CCCN(CCC)C1CCc2ccc(O)cc2C1` (stereo not given) were -3.18% (inactive) and 3.52%.
The corresponding values for `N[C@@H](CCl)C(=O)O` are -9.05% (inactive) and -4.18%.
Turning to `Fc1ccc(C(OCCN2CCN(CCCc3ccccc3)CC2)c2ccc(F)cc2)cc1`, the inhibition by setting is: (at 45 µM) -7.86% (inactive); (inhibition, at 15 µM) -2.51%.
Taken in the same sequence, the figures for `c1ccc2c(N3CCNCC3)cccc2c1` were -1.45% (inactive) and 2.78%.
Taken in the same sequence, the figures for `CC[C@@H](CO)NC(=O)[C@@H]1C=C2c3cccc4[nH]cc(c34)C[C@H]2N(C)C1` were 6.08% (inactive) and 0.61%.
The corresponding values for `CN(N=O)c1cc(O)ccc1O` are 98.6% [fluorescence artefact?] (active) and 95.4%.
Take `CO[C@H]1CC=C2CCN3CCC4=C(CC(=O)OC4)[C@]23C1`: the inhibition was -3.26% (inactive) (at 45 µM) and 3.57% (inhibition, at 15 µM).
As to `Cc1o[nH]c(=O)c1CC(N)C(=O)O` (stereo not given), the inhibition is -4.5% (inactive) (at 45 µM) and -1.59% (inhibition, at 15 µM).
The corresponding values for `O=[N+]([O-])c1ccc(O[C@@H]2O[C@H](CO)[C@@H](O)[C@H](O)[C@H]2F)c([N+](=O)[O-])c1` are -0.11% (inactive) and 6.88%.
